Test results from the supplement of paper PMC13380429.
Values without a mark were called inactive.

System: Vero E6 infected with SARS-CoV-2
Assay: inhibition of SARS-CoV-2 cytopathic effect; higher = more antiviral protection, active = above 15
Conditions: 48 h

Compound	inhibition of SARS-CoV-2 cytopathic effect (1 nM)	inhibition of SARS-CoV-2 cytopathic effect (8.33 nM)	inhibition of SARS-CoV-2 cytopathic effect (100 nM)	inhibition of SARS-CoV-2 cytopathic effect (833.33 nM)	inhibition of SARS-CoV-2 cytopathic effect (10000 nM)
Oc1ccc2[nH]cc(C3=CCNCC3)c2n1	6.34%	6.88%	-4.05%	-1.7%	-2.6%
Cc1ccccc1C(=O)Nc1ccc(C(=O)N2CCCC(N(C)C)c3ccccc32)cc1 (stereo not given) [mozavaptan]	0.68%	1.45%	3.31%	-0.56%	-5.53%
C[C@H](CCC(=O)O)[C@H]1CC[C@H]2[C@@H]3[C@H](O)C[C@@H]4C[C@H](O)CC[C@]4(C)[C@H]3C[C@H](O)[C@]12C [cholic-acid]	-0.3%	0.75%	0.02%	-0.84%	0.54%
CC(C)(O)C(Cl)(Cl)Cl [chlorobutanol]	0.34%	1.76%	0.44%	1.86%	-2.07%
O=c1c(-c2ccccc2)c1-c1ccccc1 [diphencyprone]	-0.95%	0.49%	-1.61%	-1.95%	5.98%
Nc1ncnc2c1c(-c1cnc3[nH]ccc3c1)nn2C1CCCC1	-1.07%	-0.16%	0.41%	-3.88%	-16.5%
C=C1C(=O)O[C@@H]2C[C@@]3(C)CCC[C@H](C)C3=C[C@H]12 [alantolactone]	-2.07%	-0.06%	-2.01%	1.03%	12.6%
COc1cc([C@@H]2c3cc4c(cc3[C@@H](O[C@@H]3O[C@@H]5CO[C@@H](C)O[C@H]5[C@H](O)[C@H]3O)[C@H]3COC(=O)[C@H]23)OCO4)cc(OC)c1O [etoposide]	6.79%	-0.79%	-0.58%	-2.82%	4.17%
COc1ccc2[nH]c3c(-c4cccc5ccccc45)nccc3c2c1	-2.63%	0.26%	-0.2%	-4.62%	-2.93%
CC(C)(C)c1ccc(C(=O)CCCN2CCC(OC(c3ccccc3)c3ccccc3)CC2)cc1 [ebastine]	0.86%	1.48%	0.7%	-2.23%	-4.94%
OCCN1C[C@H](O)[C@@H](O)[C@H](O)[C@H]1CO [miglitol]	-4.01%	-3.41%	52.1% (active)	-3.71%	-4.78%
CCOc1nc2c(N)ncnc2n1CC	-1.28%	2.22%	-1.47%	1.94%	-1.72%
CN(N=O)C(=O)N[C@@H](C=O)[C@@H](O)[C@H](O)[C@H](O)CO [streptozotocin]	-2.28%	-2.25%	2.59%	1%	3.27%
N#Cc1cccc(-c2c[nH]c3ncnc(N4CCOCC4)c23)c1	-1.16%	-0.52%	-2.71%	-0.07%	-2.14%
CC(C)NCC(O)c1ccc([N+](=O)[O-])cc1 (stereo not given) [nifenalol]	-3.06%	0.04%	-1.08%	0.11%	-2.75%
Cc1ccsc1C(=CCCN1CCC[C@@H](C(=O)O)C1)c1sccc1C [tiagabine]	1.59%	1.98%	0.33%	-3.02%	0.65%
Cc1cccn2c(=O)c(/C=C(\C#N)c3nc4ccccc4s3)c(Oc3ccc(F)cc3)nc12	-2.85%	0.91%	-1.07%	-1.93%	-0.23%
CC(=O)NS(=O)(=O)c1ccc(NC(=O)c2ccccc2C(=O)O)cc1 [phthalylsulfacetamide]	-0.71%	-1.43%	-0.27%	0.53%	-0.38%
COC(=O)c1ccc2c(c1)NC(=O)/C2=C(\Nc1ccc(N(C)C(=O)CN2CCN(C)CC2)cc1)c1ccccc1 [nintedanib]	-1.36%	-3%	-0.71%	0.19%	0%
CC(=O)NC[C@H]1CN(c2ccc(N3CCOCC3)c(F)c2)C(=O)O1 [linezolid]	-5.81%	4.06%	2.87%	-0.71%	3.13%

Compound	inhibition of SARS-CoV-2 cytopathic effect (1 nM)	inhibition of SARS-CoV-2 cytopathic effect (8.33 nM)	inhibition of SARS-CoV-2 cytopathic effect (100 nM)	inhibition of SARS-CoV-2 cytopathic effect (833.33 nM)	inhibition of SARS-CoV-2 cytopathic effect (10000 nM)
Cn1cc(C(=O)C(=O)N[C@H]2CN3CCC2CC3)c2ccccc21	0.78%	1.33%	0.72%	-1.49%	1.51%
CCCc1c(OCCCOc2ccc(OCC(=O)O)cc2)ccc(C(C)=O)c1O	3.84%	-0.07%	1.16%	1.63%	1.76%
Cn1cc(C(=O)OCC2CCN(CCNS(C)(=O)=O)CC2)c2ccccc21	-2.5%	4.63%	5.3%	6.93%	-0.18%
N#Cc1ccnc(N2C(=O)CC[C@H]2C(=O)N(c2cncc(F)c2)[C@H](C(=O)NC2CC(F)(F)C2)c2ccccc2Cl)c1 [ivosidenib]	-0.33%	3.62%	0.3%	0.14%	3.82%
O=C(O)c1cc2occc2[nH]1	-2.55%	-2.94%	-2.08%	-2.97%	-2.87%
O=C1CCC[C@@H]2[C@H]3CCC[N+]4([O-])CCC[C@@H](CN12)[C@@H]34 (stereo not given in full) [oxymatrine]	2.76%	1.55%	1.11%	0.79%	-1.71%
Cc1cc2cc3c(C)cc(=O)oc3c(C)c2o1 [trioxsalen]	1.96%	2.74%	0.65%	3.62%	-0.06%
C[C@H](/C=C/[C@H](C)C(C)(C)O)[C@H]1CC[C@H]2/C(=C/C=C3C[C@@H](O)C[C@H](O)C3)CCC[C@]12C [paricalcitol]	0.83%	3.37%	-0.2%	1.21%	-0.81%
O=C(/C=C\n1cnc(-c2cc(C(F)(F)F)cc(C(F)(F)F)c2)n1)N1CC(F)(F)C1	2.37%	-1.09%	-2.84%	-7.74%	-16.6%
CC(C)c1ccccc1S(=O)(=O)c1cc(N)c2ncccc2c1[N+](=O)[O-]	1.33%	1.24%	0.12%	5.82%	9.31%
CC(C)NC(=O)N1CC[C@H](NC2=Nc3cc(F)ccc3N(CC(F)F)c3ccc(Cl)cc32)C1	2.37%	0.15%	3.33%	8.12%	-0.57%
Cc1cn([C@@H]2C[C@@H](O)[C@H](CO)O2)c(=O)[nH]c1=O [telbivudine]	1%	-1.65%	-1.15%	-0.26%	2.12%
CNCC[C@@H](Oc1ccccc1C)c1ccccc1 [atomoxetine]	1.13%	1.43%	3.37%	2.34%	-2.83%
Cc1c(Cl)cccc1S(=O)(=O)Nc1nc(NCCc2ccccc2)nc2c1CN(Cc1ccccc1)CC2	5.62%	1.85%	0.14%	0.89%	-1.37%
CN1c2ccccc2C(=O)N2CCc3c([nH]c4ccccc34)C21 (stereo in doubt) [evodiamine]	0.51%	2.11%	2.14%	4.34%	2.33%
COc1nccnc1NS(=O)(=O)c1ccc(N)cc1 [sulfametopyrazine]	-1.43%	0.06%	-1.36%	-2.74%	-0.68%
CCCn1c(=O)c2nc(-c3ccccc3)[nH]c2n(CCC)c1=O [1,3-dipropyl-8-phenylxanthine]	-3.41%	-2.62%	-2.96%	-3.56%	-1.61%
O=C(c1ccc(C(=O)N2CCC(N3CCCC3)CC2)c(Nc2ccccc2)c1)N1CCC(N2CCCC2)CC1	0.43%	-1.56%	0.31%	-4.9%	-1.44%
CCCOc1ccc(C(=O)OCCN(CC)CC)cc1N [proxymetacaine]	1.69%	1.71%	2.25%	0.25%	2%
C=CCc1ccc(O)c(-c2ccc(O)c(CC=C)c2)c1 [honokiol]	0.73%	-0.89%	-1.94%	-0.06%	-0.26%
